The source of these data is PubChem BioAssay.

Values without a mark were called inactive. For some of these results: Measured potencies and affinities stand elsewhere. Activity calls are given as the source filed them. Unless noted, no rule for the calls is given here.

The inhibition is the relative decrease from the control value, in per cent.

Assay [1] can be described thus: antimalarial activity against Dd2 strain (AID 2302;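 active = growth inhibition above 50% at the single 2 µM test dose, taken to imply half-maximal potency below 2 µM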;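 also: 0% = DMSO untreated growth and 100% = chloroquine plus artemisinin killed control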). The note with it: P. falciparum Dd2 in RBCs, LDH growth readout, 72 h; at 2 µM; stronger effect = higher value.
Assay [2] in a line: HepG2 cytotoxicity, primary screen, cytotoxicity control for P. falciparum antimalarial project, cell-based, ATP luminescence (AID 2303;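 active = inhibition above 50%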;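 also: 0% = DMSO wells and 100% = digitonin-killed cells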). Particulars: HepG2 viability, 24-48 h, at 10 µM, stronger effect = higher value.
For assay [3], the target named is L-lactate dehydrogenase (Plasmodium falciparum (isolate CDC / Honduras)) (UniProt Q27743). The assay can be described thus: PfLDH activity inhibition – cell lysate, 3D7 strain, counter-screen for P. falciparum growth inhibition project (AID 2304).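 Also: 0% = vehicle and 100% = reference inhibitor.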 The note with it: P. falciparum 3D7 crude extract, LDH APAD/NBT absorbance; at 2 µM; stronger effect = higher value.
L-lactate dehydrogenase (Plasmodium falciparum (isolate CDC / Honduras)), sequence (Q27743 whole entry, looked up): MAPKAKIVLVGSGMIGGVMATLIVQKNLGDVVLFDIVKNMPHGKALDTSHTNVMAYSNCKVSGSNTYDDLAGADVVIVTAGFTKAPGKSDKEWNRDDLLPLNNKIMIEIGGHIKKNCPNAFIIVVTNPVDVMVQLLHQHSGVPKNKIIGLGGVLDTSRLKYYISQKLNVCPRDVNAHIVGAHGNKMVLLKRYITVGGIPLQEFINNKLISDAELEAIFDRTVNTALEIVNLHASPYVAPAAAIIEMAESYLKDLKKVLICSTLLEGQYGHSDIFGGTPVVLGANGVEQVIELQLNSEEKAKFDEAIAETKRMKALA
Assay [4] is described as follows: inhibition of 3D7 malaria parasite growth – strain 3D7 (AID 2306).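 Also: 0% = DMSO wells and 100% = chloroquine plus artemisinin control wells.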 Particulars: P. falciparum 3D7 erythrocytic growth, LDH absorbance, 72 h; at 2 µM; stronger effect = higher value.
Assay [5] addresses Calcium-dependent protein kinase 1 (Plasmodium falciparum (isolate 3D7)) (UniProt P62344). The assay can be described thus: PfCDPK1 kinase inhibitors, biochemical, TCAMS library (AID 1159585; cut-off not given, nearly all actives have IC50 up to about 0.98 µM;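 also: inhibitors leave more ATP so luminescence rises with inhibition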). The note with it: recombinant PfCDPK1, Kinase-Glo ATP depletion luminescence. For orientation: In Kinase-Glo more light means more ATP remaining.
Assay [6] addresses Plasmodium falciparum protein kinase 6 (PK6, PF3D7_1337100) (UniProt Q8IDW1). The assay is described as follows: PfPK6 kinase inhibitors, biochemical, TCAMS library (AID 1159586). The note with it: recombinant PfPK6, Kinase-Glo ATP depletion luminescence.
For assay [7], the target named is Protein kinase 7 (PK7), Plasmodium falciparum 3D7 (PF3D7_0213400) (UniProt Q7YTF7). The assay is described as follows: inhibition of Plasmodium PK7 catalytic activity – biochemical, TCAMS antimalarial set, Kinase-Glo luminescence (AID 1159587). The note with it: recombinant PfPK7, Kinase-Glo ATP depletion luminescence.
Protein kinase 7 (PK7), Plasmodium falciparum 3D7 (PF3D7_0213400), sequence (Q7YTF7 1-343): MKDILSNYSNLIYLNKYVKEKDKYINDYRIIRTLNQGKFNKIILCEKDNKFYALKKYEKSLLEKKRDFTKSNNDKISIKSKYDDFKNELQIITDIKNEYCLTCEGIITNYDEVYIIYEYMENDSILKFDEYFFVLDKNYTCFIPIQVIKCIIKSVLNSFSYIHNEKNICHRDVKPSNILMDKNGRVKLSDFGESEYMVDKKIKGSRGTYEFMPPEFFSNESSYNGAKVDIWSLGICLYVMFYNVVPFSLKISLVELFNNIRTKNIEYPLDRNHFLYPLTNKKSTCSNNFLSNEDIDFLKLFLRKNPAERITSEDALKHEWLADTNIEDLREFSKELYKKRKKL
The target of assay [8] is Calcium-dependent protein kinase 4 (Plasmodium falciparum (isolate 3D7)) (UniProt Q8IBS5). The assay is described as follows: PfCDPK4 kinase inhibitors, biochemical, TCAMS library (AID 1159588; cut-off not given, nearly all actives have IC50 up to about 0.91 µM). The note with it: recombinant PfCDPK4, Kinase-Glo ATP depletion luminescence.
Calcium-dependent protein kinase 4 (Plasmodium falciparum (isolate 3D7)), sequence (Q8IBS5 whole entry, looked up): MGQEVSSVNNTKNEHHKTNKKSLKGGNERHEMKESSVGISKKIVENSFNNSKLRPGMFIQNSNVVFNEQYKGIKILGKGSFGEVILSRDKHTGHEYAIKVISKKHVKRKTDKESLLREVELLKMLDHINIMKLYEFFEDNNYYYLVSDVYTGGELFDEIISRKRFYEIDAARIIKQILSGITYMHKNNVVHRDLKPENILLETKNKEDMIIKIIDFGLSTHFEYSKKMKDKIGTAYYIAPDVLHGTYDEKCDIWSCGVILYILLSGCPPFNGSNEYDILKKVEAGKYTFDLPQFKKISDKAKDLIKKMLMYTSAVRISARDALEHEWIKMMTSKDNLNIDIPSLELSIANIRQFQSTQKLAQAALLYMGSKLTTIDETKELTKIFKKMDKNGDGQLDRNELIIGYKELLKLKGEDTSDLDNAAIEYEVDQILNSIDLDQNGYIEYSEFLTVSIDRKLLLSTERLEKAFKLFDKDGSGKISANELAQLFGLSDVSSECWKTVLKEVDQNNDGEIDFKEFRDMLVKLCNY

Plasmodium falciparum protein kinase 6 (PK6, PF3D7_1337100), sequence (Q8IDW1 1-305): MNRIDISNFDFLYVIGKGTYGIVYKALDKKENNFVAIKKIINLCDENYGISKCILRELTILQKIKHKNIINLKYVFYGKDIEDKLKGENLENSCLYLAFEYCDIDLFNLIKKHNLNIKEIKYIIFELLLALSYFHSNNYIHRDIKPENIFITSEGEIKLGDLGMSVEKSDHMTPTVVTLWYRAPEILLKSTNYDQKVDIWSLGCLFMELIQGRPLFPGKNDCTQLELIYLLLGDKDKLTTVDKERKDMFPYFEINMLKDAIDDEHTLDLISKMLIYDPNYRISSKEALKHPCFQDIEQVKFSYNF
Calcium-dependent protein kinase 1 (Plasmodium falciparum (isolate 3D7)), sequence (P62344 whole entry, looked up): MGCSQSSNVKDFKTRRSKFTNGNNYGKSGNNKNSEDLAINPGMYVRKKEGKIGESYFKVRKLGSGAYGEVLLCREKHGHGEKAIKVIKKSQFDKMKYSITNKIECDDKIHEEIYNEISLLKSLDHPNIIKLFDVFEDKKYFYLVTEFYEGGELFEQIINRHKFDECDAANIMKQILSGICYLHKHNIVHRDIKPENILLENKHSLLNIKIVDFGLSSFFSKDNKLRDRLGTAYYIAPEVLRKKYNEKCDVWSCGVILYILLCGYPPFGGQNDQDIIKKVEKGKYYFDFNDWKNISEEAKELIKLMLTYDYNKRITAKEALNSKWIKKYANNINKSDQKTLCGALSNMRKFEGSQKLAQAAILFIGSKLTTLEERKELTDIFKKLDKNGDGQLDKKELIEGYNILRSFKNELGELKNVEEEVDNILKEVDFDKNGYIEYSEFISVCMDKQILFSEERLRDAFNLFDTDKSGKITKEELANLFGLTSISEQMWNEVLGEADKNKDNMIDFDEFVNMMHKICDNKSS

`Cc1ccc(OCC2CCN(c3ncc(C(=O)NC4CC4)cc3Cl)CC2)cc1`: the growth inhibition in assay [1] is 72% (active); in assay [4], 88% (active). In addition, the figures for the inhibition in assay [2] and in assay [3] were 2% and 0%, respectively. Also, the outcome in assay [5], in assay [6], in assay [7] and in assay [8] was inactive.

Take `NS(=O)(=O)c1cccc(Br)c1`: the growth inhibition was -5% in assay [1] and 98% (active) in assay [4]. Besides, the inhibition in assay [2] and in assay [3] was 0% each time. Also, the result in assay [5], in assay [6], in assay [7] and in assay [8] was inactive.

For the compound `COCCn1c(-c2cccc(Cl)c2)nn(-c2ccc([N+](=O)[O-])cc2Cl)c1=S`, the growth inhibition in assay [1] was 99% (active); in assay [4], 100% (active). Moreover, the results for the inhibition in assay [2] and in assay [3] were 2% and -2%, respectively. Also, the outcome in assay [5], in assay [6], in assay [7] and in assay [8] was inactive.

For the compound `CCN(CC)CCCCOc1ccc2c(c1)C(=O)c1cc(OCCCCN(CC)CC)ccc1-2`, the growth inhibition was 44% in assay [1] and 102% (active) in assay [4]. Besides, the inhibition was 24% in assay [2] and -6% in assay [3]. In addition, the outcome in assay [5], in assay [6], in assay [7] and in assay [8] was inactive.

`COc1ccc(Cl)cc1N1CCN(CCCNC(=O)c2ccc(-c3nc4cc(Cl)c(Cl)cc4[nH]3)c(C)c2)CC1`: the growth inhibition in assay [1] was -1%; in assay [4], 101% (active). Moreover, the inhibition is 4% in assay [2] and 2% in assay [3]. The outcome in assay [5], in assay [6], in assay [7] and in assay [8] was inactive.

On to `O=C(Nc1cccc(CN2CCN(C(=O)c3cccs3)CC2)c1)c1cccs1`, for which the growth inhibition in assay [1] was 91% (active); in assay [4], 95% (active). Further, the inhibition in assay [2] was -2%; in assay [3], 3%. For the same compound, the result in assay [5], in assay [6], in assay [7] and in assay [8] was inactive.

Regarding `CC(C)(C)c1cc2cc(Nc3ccnc4cc(-c5nccs5)ccc34)ccc2[nH]1`, the results for the growth inhibition in assay [1] and in assay [4] were 97% (active) and 101% (active), respectively. For the same compound, the inhibition in assay [2] is 5%; in assay [3], -1%. For the same compound, the result in assay [5], in assay [6], in assay [7] and in assay [8] was inactive.

Regarding `COc1ccccc1N=C1SC(=Cc2cn(CC(=O)N3CCCc4ccccc43)c3ccccc23)C(=O)N1C1CCCCC1`, the growth inhibition in assay [1] was 99% (active); in assay [4], 100% (active). Further, the inhibition is 10% in assay [2] and 2% in assay [3]. Further, the result in assay [5], in assay [6], in assay [7] and in assay [8] was inactive.

`COc1cc(Nc2ncc3c(C)nc(-c4cccc(Nc5ccc(CN6CCS(=O)(=O)CC6)cc5)c4)n3n2)cc(OC)c1OC`: the results for the growth inhibition in assay [1] and in assay [4] were 79% (active) and 90% (active), respectively. The inhibition in assay [2] and in assay [3] was 2% throughout. Besides, the outcome in assay [5], in assay [6], in assay [7] and in assay [8] was inactive.

With `CCCCCN(C(=O)Nc1cc(C(F)(F)F)cc(C(F)(F)F)c1)C(C)c1nc2ccccc2c(=O)n1CC` (stereo not given), the growth inhibition in assay [1] is 101% (active); in assay [4], 100% (active). In addition, the results for the inhibition in assay [2] and in assay [3] were -3% and 3%, respectively. The outcome in assay [5], in assay [6], in assay [7] and in assay [8] was inactive.

On to `O=C(NCCc1ccc(O)cc1)n1c2ccccc2c2ccccc21`, for which the growth inhibition is 76% (active) in assay [1] and 83% (active) in assay [4]. The inhibition was 3% in assay [2] and -1% in assay [3]. Also, the outcome in assay [5], in assay [6], in assay [7] and in assay [8] was inactive.

On to `N#Cc1ccc2c(c1)CCN(CCC1CCC(NC(=O)/C=C/c3cccc4cc[nH]c34)CC1)CC2` (stereo not given), for which the growth inhibition in assay [1] is 29%; in assay [4] it was 89% (active). Moreover, the figures for the inhibition in assay [2] and in assay [3] were 22% and -3%, respectively. For the same compound, the result in assay [5], in assay [6], in assay [7] and in assay [8] was inactive.

With `O=C(CN1CCC(NCc2cnc(-c3ccc(Cl)cc3)[nH]2)CC1)N1CCc2ccccc21`, the growth inhibition was 5% in assay [1] and 100% (active) in assay [4]. Further, the inhibition in assay [2] is 11%; in assay [3], -8%. The result in assay [5], in assay [6], in assay [7] and in assay [8] was inactive.

For the compound `O=[N+]([O-])c1cccc(Nc2cncc(-c3ccc(CO)cc3)c2)c1`, the growth inhibition was 96% (active) in assay [1] and 85% (active) in assay [4]. Besides, the results for the inhibition in assay [2] and in assay [3] were 16% and -5%, respectively. The result in assay [5], in assay [6], in assay [7] and in assay [8] was inactive.

Regarding `O=C(Nc1ccc(Cn2ncc(N3CCCNCC3)c(Cl)c2=O)cc1)Nc1cc(F)cc(C(F)(F)F)c1`, the growth inhibition was 44% in assay [1] and 101% (active) in assay [4]. In addition, the inhibition is 35% in assay [2] and 4% in assay [3]. For the same compound, the result in assay [5], in assay [6], in assay [7] and in assay [8] was inactive.

In the case of `COc1ccc(C(=O)Nc2nonc2-c2ccc(OC)c(OC)c2)cc1Cl`, the growth inhibition in assay [1] and in assay [4] was 97% (active) throughout. Moreover, the inhibition in assay [2] is 6%; in assay [3], 0%. For the same compound, the outcome in assay [5], in assay [6], in assay [7] and in assay [8] was inactive.

Take `CS(=O)(=O)Nc1ccc2c(C3CCN(CCC4CCN(C(=O)/C=C/c5ccc(Cl)c(Cl)c5)CC4)CC3)c[nH]c2c1`: the growth inhibition in assay [1] is 63% (active); in assay [4] it was 99% (active). Moreover, the inhibition is 35% in assay [2] and -3% in assay [3]. In addition, the result in assay [5], in assay [6], in assay [7] and in assay [8] was inactive.

Regarding `COCCCNC(=O)[C@H]1CNCCN1C(=O)c1ccccc1`, the results for the growth inhibition in assay [1] and in assay [4] were 95% (active) and 97% (active), respectively. For the same compound, the inhibition was 53% (active) in assay [2] and -2% in assay [3]. In addition, the outcome in assay [5], in assay [6], in assay [7] and in assay [8] was inactive.

`Cc1ccc(Nc2nc3cc(N(C)c4ccnc(Nc5cccc(CS(C)(=O)=O)c5)n4)ccc3o2)cc1`: the growth inhibition in assay [1] was 16%; in assay [4], 90% (active). The inhibition is -19% in assay [2] and 3% in assay [3]. In addition, the outcome in assay [5], in assay [6], in assay [7] and in assay [8] was inactive.

Take `CCN(CC)CCCSc1ccc(-c2ccc(SCCCN(CC)CC)cc2)cc1`: the growth inhibition in assay [1] is 30%; in assay [4], 87% (active). The inhibition was 38% in assay [2] and -8% in assay [3]. The result in assay [5], in assay [6], in assay [7] and in assay [8] was inactive.
